40 compounds from PubChem BioAssay (NCATS) can be followed below.

SMILES strings stand for the structures. Records with an inconclusive call do not appear. A call without a number means that no potency is given here. Calls of active or inactive are those of the source. Calls come from the whole dose curve; as a rule, active = well fitted curve in the direction sought with a large enough effect; inconclusive = small, poorly fitted or top-dose-only effect, or another doubt; inactive = no such curve, though single readings can be large; an effect the other way counts as inactive or inconclusive.

The target in one assay is Aldehyde dehydrogenase, mitochondrial (Homo sapiens) (UniProt P05091). Briefly: qHTS for Inhibitors of the Aldehyde Dehydrogenase Family (ALDH2) Primary screen (AID 2061308). Note: nearly all actives have a fitted effect of over 55% in size. The note with it: ALDH2 enzyme inhibition qHTS, 1536-well; series mostly up to 56 µM. In general terms: In qHTS, concentration-response curves come from the screen itself.
Turning to `CN[C@@H]1[C@H](O[C@H]2[C@H](O[C@@H]3[C@@H](O)[C@H](O)[C@@H](N=C(N)N)[C@H](O)[C@H]3N=C(N)N)O[C@@H](C)[C@]2(O)CO)O[C@@H](CO)[C@H](O)[C@H]1O`, the Potency result was “inactive”. On the same count and under the same terms, in the case of `Cc1cc(NC(=O)c2ccc(C)c(Nc3nccc(-c4cccnc4)n3)c2)cc(-n2cnc(C)c2)c1` it was “inactive”; in that of `COc1cc(O)c(C(CC(=O)N2CC(C)CC(C)C2)c2ccc(O)cc2)c(OC)c1` (stereo not drawn), “inactive”; in that of `O=C(Nc1ccc(-c2nc3ccccc3[nH]2)cc1)c1ccc(Cl)c(Cl)c1`, “inactive”. Still for that read-out and setting: in the case of `Cc1ccc(OCCn2c(CCNC(=O)c3cc(N)ccc3N)nc3ccccc32)cc1` it was “inactive”; in that of `COc1cc(O)c(C(CC(=O)N2CCC(c3ccccc3)CC2)c2ccc(C)cc2)c(OC)c1` (stereo not drawn), “inactive”. As for `Cc1cc(NS(=O)(=O)c2ccc(NC(=O)C(C)(C)c3ccc(Cl)c(Cl)c3)cc2)no1`, the Potency result is “inactive”. Take `O=C(Nc1ccc(S(=O)(=O)Nc2nccs2)cc1)c1cccc2ccccc12`: the Potency entry was “inactive”. On the same count and under the same terms, in the case of `CC(C)c1ccccc1-c1nc(NCc2ccc(-c3cccnc3)cc2)c2ccsc2n1` it was “inactive”; in that of `O=C1CCCC2=C1C(c1[nH]ncc1Cl)NC(=NCc1ccccn1)N2` (stereo not drawn), “inactive”; in that of `Fc1cc(Nc2nc(-c3ccncc3)nc3ccccc23)ccc1-c1cc(F)c(F)c(F)c1`, “inactive”. Consider `Cn1nnnc1Sc1ncnc2scc(-c3ccccc3S(C)(=O)=O)c12`, for which the Potency entry was “inactive”. The same measure, in the same setting: in the case of `CC(C)(C)NC(=O)Nc1nnc(-c2ccncc2)s1` it was “inactive”. Still for that read-out and setting: in the case of `c1ccc2c(Nc3nnc(-c4ccncc4)s3)cccc2c1` it was “inactive”; in that of `CCc1nnc(NS(=O)(=O)c2ccc(NC(=S)NC(=O)/C=C/c3ccc(F)cc3)cc2)s1`, “inactive”; in that of `O=C(NCCc1ccccc1)C1CCN(c2nc(-c3ccc(Br)cc3)cs2)CC1`, “inactive”. Still for that read-out and setting: in the case of `COc1ccc2nc(-c3ccc(OC)c(OC)c3)sc2c1` it was “inactive”; in that of `NC(=O)C1CCN(c2ncc(Br)cn2)CC1`, “inactive”; in that of `O=C(CNC(=O)C1CCCC1)OC(C(=O)Nc1cc(C(F)(F)F)ccc1Cl)c1ccccc1` (stereo not drawn), “inactive”.

In the case of `O=C(Cc1ccccc1)Nc1sc2c(c1C(=O)Nc1ccc(Cl)cc1)CCOC2`, the Potency entry is “inactive”. Same read-out and setting: then `Cc1cccc(Nc2nc(NCCO)nc(N3CCCC3)n2)c1`, with “inactive”; and `Cc1cnc(-c2ccccc2C(C)C)nc1NCc1ccc(-c2cccnc2)cc1`, with “inactive”. Same read-out and setting: then `O=C(Cc1ccccc1)Nc1nnc(-c2ccncc2)s1`, with “inactive”.

The target of a further assay is Retinaldehyde dehydrogenase 3 (Homo sapiens) (UniProt P47895). Briefly: qHTS for Inhibitors of the Aldehyde Dehydrogenase Family (ALDH1A3) Primary screen (AID 2061315). The note with it: ALDH inhibition qHTS; series mostly up to 56 µM.
Take `CNC(=O)C1=C(C)NC(Nc2nc3ccccc3o2)=NC1c1nn(C)cc1Cl` (stereo not drawn): the Potency result was “inactive”.

`COCCNc1nc(C)nc2c1nc(-c1ccccc1)n2CC1CCN(C)CC1`: the Potency result is “inactive”. Regarding `Oc1cccc2cc(CNc3ccccc3F)cnc12`, the Potency entry is “inactive”. Regarding `CC(=O)Nc1sc2c(c1-c1ccc(C)cc1)CCNC2`, the Potency entry is “inactive”. In the case of `N#Cc1c(Oc2ccc(F)c(NC(=O)Cc3cccc(C(F)(F)F)c3)c2)ccc2nc(NC(=O)C3CC3)sc12`, the Potency result is “inactive”.

Consider `Cc1ccnc(NC(=S)N[C@H]2CCN(c3cccc(C(F)(F)F)c3)C2)c1`, for which the Potency result was “inactive”.

Regarding `Cc1cc(C)nc(NC(=S)N2CCN(c3ncccc3Cl)CC2)c1`, the Potency entry was “inactive”. Same read-out and setting: then `O=C1CCc2cc(S(=O)(=O)Nc3ccc4ccccc4c3)ccc2N1`, with “inactive”; and `O=[S+]([O-])(/C=C/c1nc(Nc2cc(F)cc(F)c2)c2ncn(CC(F)F)c2n1)c1ccccc1`, with “inactive”; and `CN(C)c1cccc(-c2ncc(F)c(N3CCC(C(N)=O)CC3)n2)c1`, with “inactive”.

Turning to `Cc1ccc(-c2ccc(=O)n(C(C)C)n2)cc1`, the Potency entry is “inactive”.

With `CN(CC(=O)Nc1ccc(N2CCOCC2)cc1)Cc1ccccc1O`, the Potency entry was “inactive”. On the same count and under the same terms, in the case of `Cc1ccc(OCCn2c(CCNC(=O)CCc3ccccc3Br)nc3ccccc32)cc1` it was “inactive”.

Take `CCC(CC)C(=O)NCCc1nc2ccccc2n1CCOc1ccc(C)cc1`: the Potency entry is “inactive”. On the same count and under the same terms, in the case of `O=C(c1ccc2c(c1)ncn2-c1cccc(C(F)(F)F)c1)N1CCCCC1` it was “inactive”.

For `O=C(NCCc1nc2ccccc2n1CCOc1ccc(Cl)cc1)C1CCCCC1`, the Potency entry is “inactive”. The same measure, in the same setting: then `Fc1cc(Nc2nc(-c3ccncc3)nc3ccccc23)ccc1-c1cccc(OC(F)F)c1`, with “inactive”; and `CN[C@@H]1[C@H](O[C@H]2[C@H](O[C@@H]3[C@@H](O)[C@H](O)[C@@H](N=C(N)N)[C@H](O)[C@H]3N=C(N)N)O[C@@H](C)[C@]2(O)CO)O[C@@H](CO)[C@H](O)[C@H]1O`, with “inactive”.

Take `Cc1cc(NC(=O)c2ccc(C)c(Nc3nccc(-c4cccnc4)n3)c2)cc(-n2cnc(C)c2)c1`: the Potency result is “inactive”. Still for that read-out and setting: in the case of `COc1cc(O)c(C(CC(=O)N2CC(C)CC(C)C2)c2ccc(O)cc2)c(OC)c1` (stereo not drawn) it was “inactive”. The same measure, in the same setting: in the case of `O=C(Nc1ccc(-c2nc3ccccc3[nH]2)cc1)c1ccc(Cl)c(Cl)c1` it was “inactive”; in that of `Cc1ccc(OCCn2c(CCNC(=O)c3cc(N)ccc3N)nc3ccccc32)cc1`, “inactive”. On the same count and under the same terms, in the case of `COc1cc(O)c(C(CC(=O)N2CCC(c3ccccc3)CC2)c2ccc(C)cc2)c(OC)c1` (stereo not drawn) it was “inactive”.

In the case of `Cc1cc(NS(=O)(=O)c2ccc(NC(=O)C(C)(C)c3ccc(Cl)c(Cl)c3)cc2)no1`, the Potency result was “inactive”. Still for that read-out and setting: in the case of `O=C(Nc1ccc(S(=O)(=O)Nc2nccs2)cc1)c1cccc2ccccc12` it was “inactive”; in that of `CC(C)c1ccccc1-c1nc(NCc2ccc(-c3cccnc3)cc2)c2ccsc2n1`, “inactive”. Still for that read-out and setting: in the case of `O=C1CCCC2=C1C(c1[nH]ncc1Cl)NC(=NCc1ccccn1)N2` (stereo not drawn) it was “inactive”; in that of `Fc1cc(Nc2nc(-c3ccncc3)nc3ccccc23)ccc1-c1cc(F)c(F)c(F)c1`, “inactive”. In the case of `Cn1nnnc1Sc1ncnc2scc(-c3ccccc3S(C)(=O)=O)c12`, the Potency result is “inactive”. Turning to `CC(C)(C)NC(=O)Nc1nnc(-c2ccncc2)s1`, the Potency entry is “inactive”.

Regarding `c1ccc2c(Nc3nnc(-c4ccncc4)s3)cccc2c1`, the Potency entry was “inactive”.

In the case of `CCc1nnc(NS(=O)(=O)c2ccc(NC(=S)NC(=O)/C=C/c3ccc(F)cc3)cc2)s1`, the Potency result was “inactive”. On the same count and under the same terms, then `O=C(NCCc1ccccc1)C1CCN(c2nc(-c3ccc(Br)cc3)cs2)CC1`, with “inactive”; and `COc1ccc2nc(-c3ccc(OC)c(OC)c3)sc2c1`, with “inactive”. Take `NC(=O)C1CCN(c2ncc(Br)cn2)CC1`: the Potency result is “inactive”. With `O=C(CNC(=O)C1CCCC1)OC(C(=O)Nc1cc(C(F)(F)F)ccc1Cl)c1ccccc1` (stereo not drawn), the Potency entry was “inactive”. On the same count and under the same terms, in the case of `O=C(Cc1ccccc1)Nc1sc2c(c1C(=O)Nc1ccc(Cl)cc1)CCOC2` it was “inactive”; in that of `Cc1cccc(Nc2nc(NCCO)nc(N3CCCC3)n2)c1`, “inactive”. Still for that read-out and setting: in the case of `Cc1cnc(-c2ccccc2C(C)C)nc1NCc1ccc(-c2cccnc2)cc1` it was “inactive”; in that of `O=C(Cc1ccccc1)Nc1nnc(-c2ccncc2)s1`, “inactive”.
